# Source: PubChem
# HTR5A inv ctr: HTR5A inverse agonists in luminescence cell assay, primary screen, counter-screen for OPRM1-OPRD1 heterodimer inverse agonist project, full-deck HTS. 5-hydroxytryptamine receptor 5A (Homo sapiens), P47898. HTR5A cell line, inverse agonism. inhibition, % at 9.3 µM. hit rate 0.083% among 340,000; in the data active means inhibition mostly above about 23%, no sharp cut-off; inactive means mostly below about 18%;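 further: 0% = cells with DMSO and 100% = no-cell wells with DMSO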
# Target sequence (P47898 whole entry, looked up): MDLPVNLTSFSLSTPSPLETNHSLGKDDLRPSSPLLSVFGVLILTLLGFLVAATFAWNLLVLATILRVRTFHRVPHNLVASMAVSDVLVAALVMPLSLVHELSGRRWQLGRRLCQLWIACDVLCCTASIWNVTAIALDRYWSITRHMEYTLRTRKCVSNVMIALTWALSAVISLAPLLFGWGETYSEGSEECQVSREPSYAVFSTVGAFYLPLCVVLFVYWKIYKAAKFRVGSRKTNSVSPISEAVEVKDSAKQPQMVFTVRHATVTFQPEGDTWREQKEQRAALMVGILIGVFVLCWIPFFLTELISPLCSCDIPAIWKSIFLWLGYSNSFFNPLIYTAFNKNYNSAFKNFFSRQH
# m5-HT2A agonist: mouse Htr2a agonists via beta-arrestin recruitment, primary screen, cell-based, luminescence. activation, % at 7.6 µM. CHO-K1 mHTR2A beta-arrestin complementation; percent of 30 µM serotonin response. 5-hydroxytryptamine receptor 2A (Mus musculus), P35363. hit rate 0.66% among 360,000;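 active means activation above a run cutoff, the mean activation of all tested compounds plus 3 SD, cut at about 14% in these data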;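 further: 0% = plate median of compound wells and 100% = 30 µM serotonin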
# MOR-DOR inv ag: inverse agonists of MOR-DOR heterodimerization, primary screen, cell-based, luminescence. Mu-type opioid receptor (Homo sapiens) + Delta-type opioid receptor (Homo sapiens), …. cell-based MOR-DOR heterodimer luminescence, inverse agonism. inhibition, % at 9.3 µM. hit rate 0.21% among 340,000; in the data active means inhibition above about 22%, passing the limit was not always enough;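 further: 0% = cells with DMSO and 100% = wells without cells with DMSO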
# OPRM1-OPRD1 ag: agonists of OPRM1-OPRD1 heterodimerization, primary screen, cell-based, luminescence; Mu-type opioid receptor (Homo sapiens) + Delta-type opioid receptor (Homo sapiens), …; cells; activation, % at 9.3 µM; hit rate 0.3% among 340,000; AID 504326, 2011; in the data active means activation above about 18%;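 further: 0% = vehicle-treated cells and 100% = reference agonist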
# HTR5A ag ctr: HTR5A agonists in luminescence cell assay, primary screen, counter-screen for OPRM1-OPRD1 heterodimer agonist project, full-deck HTS | 5-hydroxytryptamine receptor 5A (Homo sapiens), P47898 | cell-based | activation, % at 9.3 µM | hit rate 0.61% among 340,000; in the data active means activation mostly above about 9.5%, no sharp cut-off; inactive means mostly below about 7.6%;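 further: 0% = cells with vehicle only and 100% = reference agonist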
# MOR ag counter: OPRM1 agonists via beta-arrestin recruitment, confirmation, counter-screen for mouse HTR2A agonist project, cell-based, luminescence, single concentration | shares compounds with m5-HT2A agonist | U2OS OPRM1 beta-arrestin PathHunter; DMSO 0%, DAMGO 9.3 µM 100% | activation, % at 9.3 µM | hit rate 5.3% among 2,300 | AID 624380, 2012;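 active means mean activation above the mean of DMSO-only wells plus 3 SD, cut at about 0.5% in these data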
# HTR2A ag conf: mouse HTR2A agonists, beta-arrestin recruitment, confirmation, cell-based, luminescence, CHO-K1 PathHunter, triplicate. shares compounds with m5-HT2A agonist. DMSO 0%, 30 µM serotonin 100%. activation, % at 7.6 µM. hit rate 19% among 2,300;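 active means mean activation across triplicates above the hit threshold derived in the original primary screen, cut at about 15% in these data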
# * = called active by the depositor; . = not tested or not shown. Shown are actives, neighbours in structure and some others; about 1.6% of the full set was active somewhere.
SMILES,HTR5A inv ctr,m5-HT2A agonist,MOR-DOR inv ag,OPRM1-OPRD1 ag,HTR5A ag ctr,MOR ag counter,HTR2A ag conf
COC(=O)c1ccc2c(=O)n(CCN3CCOCC3)c(SCC(=O)Nc3ccccc3Cl)nc2c1,5,3,20,-4,1,.,.
CCSC1=NN2CCS(=O)(=O)N=C2S1,4,-3,10,-2,5,.,.
c1ccc(Nc2nc(N3CCCCC3)nc(N3CCCCC3)n2)cc1,-8,-1,-2,0,-1,.,.
O=C(CSCc1ccccc1)N/N=C/c1ccccc1OCc1ccccc1,18,-4,-21,4,4,.,.
CCc1ccc(C(=O)C(C)OC(=O)Cn2cnc3c2c(=O)n(C)c(=O)n3C)cc1 (stereo not drawn),15,17*,16,-3,7,-1,-2
COc1ccc(C(=O)OCC(=O)NCc2ccco2)cc1S(=O)(=O)N1CCN(c2cccc(Cl)c2)CC1,-5,1,-4,1,-1,.,.
CCOC(=O)N1CCN(C(c2ccc(F)cc2)c2sc3nc(C)nn3c2O)CC1 (stereo not drawn),-17,32*,6,-1,-6,-1,-3
O=C(C1CCN(CCCc2ccccc2)CC1)N1CCCCC1,20,20*,1,0,-9,-1,45*
COc1cc(OC)cc(C(=O)Nc2nc3ccc(S(C)(=O)=O)cc3s2)c1,4,-1,-12,2,-1,.,.
CCOc1ccccc1OCC(=O)Nc1cc(C)on1,21,-2,6,-2,-9,.,.
COc1ccc(CN2CCN(c3ncccn3)CC2)c(C)c1C,3,34*,-28,5,10,0,130*
COc1cccc(C(O)c2nc(-c3cnn(C)c3)cs2)c1 (stereo not drawn),.,7,.,.,.,.,.
O=C1CSc2ccc(C(=O)Nc3cccc(S(=O)(=O)Nc4ccc(Br)cc4)c3)cc2N1,-21,-2,-48,7,8,.,.
O=C(Cn1cncn1)N/N=C/c1ccncc1,-50,23*,5,-1,9,0,3
Cn1nc(C(=O)Nc2cccc(C(=O)NC3CC3)c2)c2ccccc2c1=O,-16,-1,3,-1,6,.,.
Cc1cccc(CN2CCN(c3ccccn3)CC2)c1,18,32*,5,-1,-7,-1,92*
Cc1nn(CC2CC2)c(=O)n1-c1cccc(Cl)c1,3,20*,4,-1,-1,0,-3
CCC(C)(C)NC(=O)CN(C(=O)c1csnn1)c1ccccc1-c1ccccc1,0,16*,13,-2,0,-1,-4
CCN(Cc1ccncc1)C(=O)c1ccccc1NS(=O)(=O)c1ccc(F)cc1,-3,1,11,-2,1,.,.
O=C(CSc1nnc(CNC(=O)c2c(F)cccc2F)o1)Nc1ccc2c(c1)OCCO2,-8,5,14,-2,2,.,.
CC(OC(=O)CCCN=C1NS(=O)(=O)c2ccccc21)C(=O)Nc1ccccc1F (stereo not drawn),2,25*,20,-4,-1,-1,-4
c1ccc2cc(CN3CCOCC3)ccc2c1,2,20*,7,-1,-2,-1,-4
CC1(/[N+]([O-])=C\c2ccccc2F)CCCCC1=O (stereo not drawn),-11,16*,2,0,0,0,-1
O=S(=O)(NC1=NCCCCC1)c1cc(F)ccc1F,-5,22*,16,-3,1,-1,2
COCCn1c(=O)[nH]c2cc(C(=O)N3CCN(c4cccc(C)c4C)CC3)ccc2c1=O,17,15*,2,0,-6,0,1
SMILES,HTR5A inv ctr,m5-HT2A agonist,MOR-DOR inv ag,OPRM1-OPRD1 ag,HTR5A ag ctr,MOR ag counter,HTR2A ag conf
CCCc1c(-c2ccccc2Br)ncn1Cc1ccccc1OC,.,-6,.,.,.,.,.
CC(C)CN1C(=O)C(=O)N(CC(=O)c2ccc3c(c2)OCO3)C1=O,3,0,-3,0,-1,.,.
Fc1ccc(OCc2nn[nH]n2)c(F)c1,-15,2,-2,0,0,.,.
CCOc1ccc(S(=O)(=O)N2CCC(C(=O)N3CCOCC3)CC2)cc1Cl,13,-3,0,0,-4,.,.
COC(=O)[C@@]1(Cc2ccc(OC)cc2)[C@@H]2[C@@H](CC(=O)[C@H]2CC(=O)C(=O)N(C)C)CN1C(=O)c1ccccc1,-4,18*,13,-2,1,-1,-2
Cc1cc(C=O)c(C)n1-c1ccc(N2CCOCC2)cc1,22,16*,1,0,-9,-1,-2
NC[C@H](O)c1ccc(O)c(O)c1,-4,36*,-14,3,6,0,143*
Cc1c(NC(=O)CN2C(=O)c3ccc([N+](=O)[O-])cc3C2=O)c(=O)n(-c2ccccc2)n1C,-4,17*,8,-2,1,-1,-3
Cn1c(NNC(=O)c2ccccc2F)cc(=O)n(C)c1=O,26,4,23,-4,0,.,.
COc1ccc(OC)c(NC(=O)CSc2nc3[nH]c(=O)cc(O)c3s2)c1,-16,-2,10,-3,6,.,.
C=CCn1c(SCc2nc3ccccc3[nH]2)nnc1-c1ccccn1,1,19*,6,-1,0,-1,-4
COc1ccc(-c2c(C#N)c(SCc3c(C)noc3C)nc3c2C(=O)CC(C)(C)C3)cc1,2,18*,-2,0,-5,-1,-3
O=C(Nc1ccc2oc(-c3cccnc3)nc2c1)c1ccco1,-5,15*,1,0,11,-1,-3
O=C(c1ccccc1)c1ccc(OCC(O)CNC2CCCc3ccccc32)cc1 (stereo not drawn),-5,-1,-14,3,1,.,.
